Laboratory results taken from PubChem BioAssay (NCATS).
Where “and” joins values, the source holds several entries; their conditions need not be identical. Equal values may be shown once. Records with an inconclusive call do not appear. Entries that show only a call come without a potency. Unmarked numbers belong to inactive results. Calls of active or inactive are those of the source. The call rests on the fitted dose curve; in most records, active means well fitted curve in the direction sought with a large enough effect; inconclusive means small, poorly fitted or top-dose-only effect, or another doubt; inactive means no such curve, though single readings can be large; an effect the other way counts as inactive or inconclusive. Numbered stars: 1 amine (or outer) side, 2 acyl side, 3 side chain; on linkers, the order of the positions; unused ones are H or OH. Square brackets hold non-standard residues; d marks the D form. Peptide text beside a SMILES is read from it. X2 = CC(C)=CCc1cc(C(O)C(N[*:1])C(=O)[*:2])ccc1O

Experiments:
[1] = molecular target: Cellular tumor antigen p53 (Homo sapiens) (UniProt P04637); experiment: Primary qHTS for small molecule compounds that upregulate eGFP-tagged delta133p53alpha (in N-terminal) cells. (AID 2060322); conditions: NCI-H358 eGFP-delta133p53alpha fluorescence, 24 h; activation: stronger effect = higher value; further: nearly all actives have a fitted effect of over 75% in size; further: potency means the concentration at half of the fitted maximal effect;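 on activation: cells pre-induced with doxycycline then dosed without doxycycline; series mostly up to about 56 µM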
Procedure, shortened: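 NCI-H358 cells pre-induced 24 h with 10 ng/ml doxycycline for eGFP-delta133p53alpha, plated dox-free and exposed 24 h at 37C to titrated compounds. Fixed, Hoechst-stained; gated GFP peak intensity by laser scanning cytometry, normalized to DMSO (0%) and 57.5 uM 5-azacytidine (100%).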

[2] = molecular target: Aldehyde dehydrogenase, mitochondrial (Homo sapiens) (UniProt P05091); experiment: qHTS for Inhibitors of the Aldehyde Dehydrogenase Family (ALDH2) Primary screen (AID 2061308); further: nearly all actives have a fitted effect of over 55% in size
[3] = molecular target: Retinaldehyde dehydrogenase 3 (Homo sapiens) (UniProt P47895); experiment: qHTS for Inhibitors of the Aldehyde Dehydrogenase Family (ALDH1A3) Primary screen (AID 2061315)

Chain of Cellular tumor antigen p53 (Homo sapiens) (P04637 whole entry, looked up): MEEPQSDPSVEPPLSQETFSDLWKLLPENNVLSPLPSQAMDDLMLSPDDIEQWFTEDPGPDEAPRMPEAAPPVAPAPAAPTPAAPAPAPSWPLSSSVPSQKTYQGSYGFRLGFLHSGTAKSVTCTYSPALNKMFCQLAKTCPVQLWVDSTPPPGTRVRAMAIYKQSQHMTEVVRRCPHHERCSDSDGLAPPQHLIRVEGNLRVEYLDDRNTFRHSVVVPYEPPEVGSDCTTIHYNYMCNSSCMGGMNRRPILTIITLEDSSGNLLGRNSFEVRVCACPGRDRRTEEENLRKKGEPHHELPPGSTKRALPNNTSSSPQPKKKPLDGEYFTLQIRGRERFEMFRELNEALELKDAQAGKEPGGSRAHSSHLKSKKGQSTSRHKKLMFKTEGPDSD

| SMILES | activation [1] | Potency [2] | Potency [3] | Potency [1] | activity change, negative = inhibition [2] | activity change, negative = inhibition [3] |
| --- | --- | --- | --- | --- | --- | --- |
| CC(=O)N[C@H](Cc1c[nH]c2ccccc12)C(=O)OCc1cc(C(F)(F)F)cc(C(F)(F)F)c1 | 14.3% | inactive | inactive |  |  |  |
| CN(C)C/C=C/C(=O)Nc1cc2c(Nc3ccc(F)c(Cl)c3)ncnc2cc1OC1CCOC1 (configuration not stated) |  | inactive | inactive | 7.57 µM (active) |  |  |
| C/C(=N\O)c1ccc(OCC(=O)N2CCCCC2)cc1 | 3.35% | inactive | inactive |  |  |  |
| C[C@@H]1CC2OC(=O)C3=C2C(CCC3O)[C@@]12C[C@@H](c1ccoc1)OC2=O (some centres not stated) | -8.4% | inactive | inactive |  |  |  |
| CC(NC(=O)CC(=O)O)C(=O)Nc1ccccc1C(N)=O (configuration not stated) | -3.05% | inactive | inactive |  |  |  |
| CCOC(=O)C(CCc1ccccc1)NC(C)C(=O)N1C(=O)N(C)CC1C(=O)O (configuration not stated) | -5.25% | inactive | inactive |  |  |  |
| CC(C)=CCc1cc(O[C@@H]2O[C@H](CO[C@@H]3OC[C@](O)(CO)[C@H]3O)[C@@H](O)[C@H](O)[C@H]2O)ccc1O | 22.1% | inactive | inactive |  |  |  |
| CC(=O)c1ccc(O[C@@H]2O[C@H](CO[C@@H]3OC[C@@H](O)[C@H](O)[C@H]3O)[C@@H](O)[C@H](O)[C@H]2O)cc1 | -12.2% | inactive | inactive |  |  |  |
| C=C1CCc2occ(C)c2[C@H]2[C@H]1[C@@]13O[C@@]1(C[C@@H](C)[C@H]3OC(C)=O)[C@H]1O[C@@]21C | -19.6% | inactive | inactive |  |  |  |
| C=C1CC[C@@H]2[C@](C)(CO)[C@H](O)CC[C@@]2(C)[C@@H]1C/C=C1/C(=O)OC[C@@H]1O |  | inactive | inactive | 11.7 µM (active) |  |  |
| C=C1CC2C(C)(CCC(=O)O)C(C(C)(C)O)CCC2(C)C2C(=O)OC(C)(C(=O)OC)C(=O)C12C (configuration not stated) | 10.7% | inactive | inactive |  |  |  |
| COc1cc(CO)ccc1O[C@@H]1O[C@H](CO)[C@@H](O)[C@H](O)[C@H]1O | -7.14% | inactive | inactive |  |  |  |
| N#Cc1ccc2ncnc(NCCc3ccccc3)c2c1 | -3.57% | inactive | inactive |  |  |  |
| O=C(Nc1ccc(Cl)cc1)C1CCCN(C(=O)c2cccc(-c3ccco3)c2)C1 (configuration not stated) | -4.77% | inactive | inactive |  |  |  |
| N[C@H]1CN(c2c(F)cc3c(=O)c(C(=O)O)cn(C4C[C@@H]4F)c3c2Cl)CC12CC2 (some centres not stated) | -26% | inactive | inactive |  |  |  |
| O=C(c1ccc(F)cc1)N1CCCC(c2nc(-c3ccc(F)cc3)no2)C1 (configuration not stated) | -1.91% | inactive | inactive |  |  |  |
| CCC(C)/C=C(C)/C=C/C1=CC2=CC(=O)C3(C)OC(C)(O)C(C(=O)OC)C3C2=CO1 (configuration not stated) |  | inactive | inactive | 13.1 µM (active) |  |  |
| C=C1C(O)CC2C(C(=O)O)=COC(O[C@@H]3O[C@H](COC(=O)/C=C/c4ccc(O)cc4)[C@@H](O)[C@H](O)[C@H]3O)C12 (some centres not stated) | -6.87% | inactive | inactive |  |  |  |
| CC(C)=CC/C=C(\C)[C@H]1CC[C@]2(C)[C@@H]1[C@H](O)C[C@@H]1[C@@]3(C)CC[C@H](O)C(C)(C)[C@@H]3[C@@H](O[C@@H]3O[C@H](CO)[C@@H](O)[C@H](O)[C@H]3O)C[C@]12C | 1.67% | inactive | inactive |  |  |  |
| C=C1CCC2C(C)(C)CCC[C@]2(C)[C@H]1C/C=C(\CO)C(=O)C(=O)O (some centres not stated) | -6.87% | inactive | inactive |  |  |  |
| CCC[C@@H]1C[C@@H](C(=O)N[C@@H]([C@H]2O[C@H](SC)[C@H](OP(=O)(O)O)[C@@H](O)[C@H]2O)[C@H](C)Cl)N(C)C1 | 13.4% | inactive | inactive |  |  |  |
| CC(O)C1CCC2C3CCC4CC(OC5OC(C(=O)O)C(O)C(O)C5O)CCC4(C)C3CCC12C (configuration not stated) | -17% | inactive | inactive |  |  |  |

| SMILES | activation [1] | Potency [2] | Potency [3] | Potency [1] | activity change, negative = inhibition [2] | activity change, negative = inhibition [3] |
| --- | --- | --- | --- | --- | --- | --- |
| C/C=C/C=C/C=C/C(=O)O[C@@H]1[C@@H](OC)C2=C(C(=O)N(C(C)C(=O)O)C2)[C@@]2(C)CCCC(C)(C)[C@H]12 (some centres not stated) | -2.68% | inactive | inactive |  |  |  |
| CC1=C2C(=O)O[C@@H](c3ccoc3)[C@]2(C)CCC1 | -11.6% and -7% | inactive | inactive |  |  |  |
| CC1=CC(=O)C[C@H]2[C@@H]1CC[C@@H](C)[C@]21CO[C@H](c2ccoc2)C1=O | -3.82% | inactive | inactive |  |  |  |
| CO[C@@H]1CC[C@H](OC[C@]2(COC(=O)c3ccc(C)[nH]3)[C@H](OC(C)=O)CC[C@@]3(C)[C@@H]4CC=C(C)[C@@H](C5=C(O)C(=O)OC5O)[C@]4(C)CC[C@@H]32)O[C@H]1C (some centres not stated) | 0% | inactive | inactive |  |  |  |
| C=C1C2=CC(O)C(C)C1(C)CC/C(C)=C/CCC1(C)OC1C2=O (configuration not stated) | 0.763% | inactive | inactive |  |  |  |
| COc1cc(C#N)ccc1S(=O)(=O)Nc1ccc2c(c1)cc(C)c(=O)n2C | -7% | inactive | inactive |  |  |  |
| CC(C)C(C#N)O[C@@H]1O[C@H](CO[C@@H]2OC[C@](O)(CO)[C@H]2O)[C@@H](O)[C@H](O)[C@H]1O (some centres not stated) | 6.87% | inactive | inactive |  |  |  |
| COc1cc(/C=C/c2ccccc2)c(C(=O)O)c(O)c1CC=C(C)C | -9.82% | inactive | inactive |  |  |  |
| C[C@@H]1CC[C@]2(C(=O)O[C@@H]3O[C@H](CO)[C@@H](O)[C@H](O)[C@H]3O)CC[C@]3(C)C(=CCC4[C@@]5(C)C[C@@H](O)[C@H](O)[C@@](C)(C(=O)O[C@H]6[C@H](O)C[C@@]7(C)C(CC[C@]8(C)C7CC=C7[C@H]9[C@](C(=O)O[C@@H]%10O[C@H](CO)[C@@H](O)[C@H](O)[C@H]%10O)(CC[C@@H](C)[C@@]9(C)O)CC[C@]78C)[C@@]6(CO)C(=O)O)C5CC[C@]43C)[C@@H]2[C@]1(C)O (some centres not stated) | 0% |  |  |  | -16.3% [at 11.2 µM] | -6.62% [at 11.2 µM] |
| CC1CCC23COC(=O)C2=CC(O)CC3C1(C)CCC1=CC(=O)OC1O (configuration not stated) | 0.763% | inactive | inactive |  |  |  |
| C=CC(C)(C)C12C=C(OC)C(=O)N3C(C(C)C)C(=O)NC31N(OC)c1ccccc12 (configuration not stated) | -9.16% | inactive | inactive |  |  |  |
| C[C@H]1[C@H](C)CC[C@]2(C(=O)OC3OC(CO)C(O)C(O)C3O)CC[C@]3(C(=O)O)C(=CCC4[C@@]5(C)CC[C@H](O[C@@H]6O[C@@H](C)[C@H](OC7OC(CO)C(O)C(O)C7O)[C@@H](O)[C@H]6O)C(C)(C)C5CC[C@]43C)[C@H]12 (some centres not stated) | -9.92% | inactive | inactive |  |  |  |
| CC1OC(OC2C(CO)OC(OCC3OC(OC(=O)C45CCC(C)(C)CC4C4=CCC6C7(C)CCC(OC8OC(CO)C(O)C(OC9OC(CO)C(O)C(O)C9O)C8O)C(C)(C)C7CCC6(C)C4(C)CC5)C(O)C(O)C3O)C(O)C2O)C(O)C(O)C1OC1OC(CO)C(O)C(O)C1O (configuration not stated) | -2.29% |  |  |  | -2.7% [at 11.2 µM] | 7.19% [at 11.2 µM] |
| COC(=O)C1=COC(O[C@@H]2O[C@H](CO)[C@@H](O)[C@H](O)[C@H]2O)[C@@H]2[C@@](C)(O)[C@@H](OC(=O)/C=C/c3ccccc3)C[C@]12O (some centres not stated) | 15.2% | inactive | inactive |  |  |  |
| CC(CCC1(O)OC2CC3C4CC=C5CC(O[C@@H]6O[C@H](CO)[C@@H](O[C@@H]7O[C@H](CO)[C@@H](O)[C@H](O)[C@H]7O)[C@H](O)[C@H]6O[C@@H]6O[C@@H](C)[C@H](O)[C@@H](O)[C@H]6O)CCC5(C)C4CCC3(C)C2C1C)CO[C@@H]1O[C@H](CO)[C@@H](O)[C@H](O)[C@H]1O (some centres not stated) | 12.5% | inactive | inactive |  |  |  |
| CCC(C)C(=O)OC12C(OC(C)=O)C(C)C3(O)C(C=C(CO)CC4(O)C(=O)C(C)=CC43)C1C2(C)C (configuration not stated) | -19.1% | inactive | inactive |  |  |  |
| Cn1ccc(NC(=O)c2cc(Oc3ccc(C(=O)N4CCC4)c(F)c3)c3c(c2)OC(C)(C)C3)n1 | -12.3% | inactive | inactive |  |  |  |
| CCC(C)(OC(C)=O)C(=O)O[C@H]1[C@H](OC(C)=O)[C@]2(CO)[C@H](O)[C@H](O)[C@]3(C)C(=CCC4[C@@]5(C)CC[C@H](O[C@@H]6O[C@H](C(=O)O)[C@@H](O)[C@H](O[C@@H]7OC[C@H](O)[C@H](O[C@@H]8OC[C@H](O)[C@H](O)[C@H]8O)[C@H]7O)[C@H]6O[C@@H]6O[C@H](CO)[C@@H](O)[C@H](O)[C@H]6O)C(C)(C)C5CC[C@]43C)[C@@H]2CC1(C)C (some centres not stated) |  |  |  | 3.2 µM (active) | -13.5% [at 11.2 µM] | 11.4% [at 11.2 µM] |
| COc1ccc(C#Cc2ccc(C(=O)N3CCC[C@@H](O)C3)c(F)c2)cc1 | -8.04% | inactive | inactive |  |  |  |
| CC(C)=CCc1cc(C(O)C2NC(=O)CNC(=O)C(Cc3c[nH]c4ccccc34)NC(=O)C3CCCN3C(=O)CNC(=O)C(C(C)C)NC(=O)CNC2=O)ccc1O (configuration not stated) (cyclo(G[X2]GVGPW); configuration not given here) | -8.4% | inactive | inactive |  |  |  |
| CC1(C)CC[C@]2(C(=O)O)CC[C@]3(C)C(=CCC4[C@@]5(C)CC[C@H](O[C@@H]6O[C@H](C(=O)O)[C@@H](O[C@@H]7OC[C@@H](O)[C@H](O)[C@H]7O)[C@H](O)[C@H]6O)C(C)(C)C5CC[C@]43C)C2C1O (some centres not stated) | -1.79% | inactive | inactive |  |  |  |
| C/C=C/C=C/C(=O)N1CC[C@]23c4ccccc4N[C@H]4N(C)c5cccc6c5[C@@]42CCN([C@H]6C2OC2(C)C)[C@H]13 (some centres not stated) | 15.3% | inactive | inactive |  |  |  |
